Shiga toxin inh = A qHTS for Small Molecule Inhibitors of Shiga Toxin; AID 2315, 2010; 290,000 tested, 9.2% active; Vero cells, Shiga toxin protein synthesis inhibition reporter; inhibition, % at 38.7 µM; in the data active = inhibition mostly above about 28%, no sharp cut-off; inactive = mostly below about 43%
Pf growth 96h = Primary qHTS for delayed death inhibitors of the malarial parasite plastid, 96 hour incubation | P. falciparum luciferase reporter growth, 96 h | Potency, µM (titrated, usually from 28.7 µM), hits mostly inhibitors | 320,000 tested, 6.9% active
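Compounds incubated with erythrocytes infected by luciferase-expressing P. falciparum (2% hematocrit, 0.05% parasitemia final) for 96 hours, 37 C in 5% CO2. Growth inhibition scored as decreased luciferase luminescence.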
HCV inh = qHTS Assay for Inhibitors of Hepatitis C Virus (HCV) | Huh7.5.1 HCVcc-Cre infection, luciferase reporter, 44 h | Potency, µM (highest dose often 41.8 µM), most hits filed as inhibitors | 340,000 tested, 3.4% active
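Luciferase read-out (15 sec integration) after a 15 min room-temperature substrate step quantifies HCVcc-Cre infection. Cells, 1,000 per well, had compound added 4 h post-plating, then virus at ~0.5 moi, and were cultured 44 h.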
HCMV inh = qHTS Assay for inhibitors of the human cytomegalovirus (HCMV); HFF cells, HCMV-luciferase reporter, 72 h; active compounds read low; activity change, negative = inhibition, % at 57.5 µM; 410,000 tested, 4.5% active; AID 1259415, 2018; in the data active = activity change below about -60%; inconclusive = no clear call, values can overlap the other calls; inactive = above about -39%
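Luciferase read-out from HCMV-luciferase-infected HFFs (MOI 1 PFU/cell) 72 h post infection at 37C; compounds added after 16 h cell attachment; activity normalized between buffer-only basal and Salinomycin (10uM) inhibitor controls.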
Pf growth 48h = Primary qHTS for delayed death inhibitors of the malarial parasite plastid, 48 hour incubation; P. falciparum luciferase growth in erythrocytes, 48 h; Potency, µM (highest dose often 28.7 µM), hits mostly inhibitors; 310,000 tested, 5.9% active; AID 504832, 2011
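Parasite viability was followed by luminescence of a genomically integrated firefly luciferase. Cultures held 0.1% parasitemia at 2% hematocrit (final), incubated under 5% CO2 at 37 C.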
CHX counter = Cycloheximide Counterscreen for Small Molecule Inhibitors of Shiga Toxin; max response, %; 300,000 tested, 12% active; cell reporter, cycloheximide protein synthesis inhibition counterscreen; in the data active = max response mostly above about 13%, no sharp cut-off; inactive = mostly below about 14%; also: read at 38.3 µM for the half of the compounds with a filed dose
A number is an active result; 0 = inactive; ? = inconclusive; - = not tested or not shown; [ ] = remark or other dose. Hits are enriched below; roughly 21% of the tested compounds scored in any of these assays. Unless noted, calls follow the shape of the dose curve; as a rule, active = well fitted inhibition curve with a large enough effect; inconclusive = small, poorly fitted or top-dose-only effect, or another doubt; inactive = no such curve, though single readings can be large or run the other way.

SMILES	Shiga toxin inh	Pf growth 96h	HCV inh	HCMV inh	Pf growth 48h	CHX counter
Brc1ccc(-c2csc(-c3c[nH]c4ccccc34)n2)cc1	86	0	6.3µM	0	0	34
CCOc1ccc(CCNC(=O)COC(=O)/C=C/c2ccccc2OC)cc1OCC	-	?	?	0	0	-
CCCS(=O)(=O)Nc1ccc(N2CCCCC2)c(S(=O)(=O)Nc2ccccc2OC)c1	-	13.1µM	?	0	10.4µM	-
COc1ccc2ncc3c(-c4ccc(C)c(C)c4)nn(CC(=O)Nc4ccccc4)c3c2c1	-	-	-	-92	-	-
Cc1c(C(=O)O)sc(S(=O)(=O)N2CCN(C(=O)CCc3ccccc3)CC2)c1C(=O)O	-	0	0	0	0	-
Cc1cc(C)c(OCCCCN2CCNCC2)c(C)c1	0	3.29µM	?	0	?	0
CCOc1ccc(C2CC(=O)Nc3nc(SCc4ccccc4C)[nH]c(=O)c32)cc1OC (centres undefined)	-	-	-	-102.4	-	-
Cc1ccc(S(=O)(=O)NC(C)(C)C)cc1C(=O)OCC(=O)N1CCCC1=O	-	0	0[8.37 µM]	0	0	-
COc1ccc(C(=O)C(C)Oc2cccc(NC(=O)c3cccc([N+](=O)[O-])c3)c2)cc1 (centres undefined)	0	?	11µM	0	0	0
Cc1ccc(/C=C/C(=O)N2CCC(c3nc4ccccc4o3)CC2)cc1	-	-	-	0	-	-
O=C(Oc1cccnc1)c1ccco1	0	0	0	0	0	0
COc1ccc2c(c1)C1=NN(/C(C)=C/C(C)=O)C(c3cccc(F)c3)C1CC2 (centres undefined)	0	?	?	0	?	0
CCOC(=O)c1ccccc1NC(=O)N1CCn2c(C)ccc2C1CC (centres undefined)	0	-	?	0	0	0
O=C(Nc1ccc(-n2cccc2)cc1)C1CC1	0	0	0	0	12µM	23
COc1ccc(N/C(=N/c2nc(C)cc(C)n2)NC(=O)Nc2ccc(Cl)c(Cl)c2)c(OC)c1	0	10µM	0	0	12µM	0
COc1ccc(-n2ccc(=O)c(C(=O)O)n2)cc1	0	0	0	0	0	0
Cc1cc(C)n(-c2ccc(NC(=O)C3CCN(Cc4cc(C)c(C)o4)CC3)cc2)n1	0	0	0	0	?	0
COC(=O)c1ccc(CNC(=O)c2ccc(S(=O)(=O)N(C)c3ccccc3OC)cc2)cc1	-	?	8.9µM	0	?	-
O=S(=O)(NCc1ccccn1)c1ccccn1	0	0	0	0	0	0
COc1ccc(N2CCN(C(=O)c3ccc(NS(=O)(=O)c4ccc(F)cc4)cc3)CC2)cc1	0	?	0	0	0	0
O=C(NNc1ccccc1[N+](=O)[O-])Nc1ccc(F)cc1F	0	0	0	0	0	0
Cc1ccc(NS(=O)(=O)c2cc(-c3n[nH]c(=O)c4ccccc34)ccc2C)cc1	0	0	?	?	?	0
Cc1[nH][nH]c(=O)c1/C=N/N1CCOCC1	0	?	0	0	?	0
O=C(CSc1nc2nccnc2c(=O)n1CCc1c[nH]c2ccccc12)Nc1ccc(F)cc1	-	-	-	-63.0	-	-
O=S(=O)(Cc1ccccc1)Oc1ccccc1	0	0	0	-63	0	0
SMILES	Shiga toxin inh	Pf growth 96h	HCV inh	HCMV inh	Pf growth 48h	CHX counter
Cc1[nH]n(-c2ccccc2)c(=O)c1C=Nc1cccc(F)c1	57	0	0	0	0	0
COCCCNC(=S)N1CCN(c2nc(C)nc3sc4c(c23)CCCC4)CC1	0	0	10µM	?	?	0
CCCC1/C(=N/O)CC(c2ccccc2)NC1c1ccccc1 (centres undefined)	0	0	0	-101	12µM	0
COc1ccc(NC(=O)Cn2nnc(C(=O)NCc3ccccc3Cl)c2N)cc1Cl	-	-	-	0	-	-
O=C(NC(=S)NCCC1=CCCCC1)c1ccc(Br)o1	0	0	?	0	0	0
CCc1cc(C(c2ccc(OC)c(OC)c2)N2CCOCC2)c(NC(=O)c2ccccc2)s1 (centres undefined)	0	?	?	0	?	0
CCNc1ccc(-c2nc(-c3ccccn3)no2)cc1[N+](=O)[O-]	-	-	-	-106	-	-
C=CCn1c(SCC(=O)Nc2ccccc2F)nc2ccccc2c1=O	0	0	0	?	0	0
CN(C)/C=N/c1ncc(C(=O)c2ccc(Cl)cc2)s1	58	0	0	0	0	43
CCN1CC2=C(OC(N)=C(C#N)C2c2cccs2)/C(=C\c2cccs2)C1 (centres undefined)	0	9.28µM	14.1µM	0	-	0
C=CCNC(=O)c1cc2c(=O)n3ccccc3nc2s1	72	0	0	0	0	34
COc1ccccc1-c1nnc2sc(C3CCCCC3)nn12	0	0	0	?	10µM	0
CCN(CC)C(=O)c1cccc(NC(=O)c2cc(C3CC3)nc3c2cnn3C(C)C)c1	-	5.2µM	7.1µM	0	?	-
Cc1cc(NS(C)(=O)=O)c(=O)n(Cc2cccc(C(F)(F)F)c2)c1	-	-	-	0	-	-
O=C(NNC(=O)C1CCC(C(=O)NNC(=O)c2cccs2)CC1)c1cccs1 (centres undefined)	0	0	0	0	0	0
O=C1c2ccccc2C(=O)N1CCCCN(C(=O)c1ccc(Cl)s1)c1ccc(Cl)cc1	0	0	?	0	0	0
O=[N+]([O-])c1cccc(-c2nc(-c3ccccn3)no2)c1	72	0	0	0	0	46
COc1ccc2c(c1)OC[C@H]1[C@H]2N2C(=O)c3cc(Cl)ccc3NC(=O)[C@@]2(C)[C@H]1c1ccccc1	-	3.29µM	?	-	9.28µM	-
COc1cccc(NC(=O)NC2CCN(CC(=O)Nc3ccccc3[N+](=O)[O-])CC2)c1	0	?	?	0	?	0
COc1ccc(C2c3ccc(O)cc3Oc3ncn4nc(-c5cccnc5)nc4c32)cc1OC (centres undefined)	0	4.1µM	28µM	0	5.2µM	0
COc1ccc(S(=O)(=O)N2CCCCC2)cc1NC(=O)CCCOc1ccc(C)cc1	-	?	?	0	10µM	-
COC(=O)c1ccc(NC(=O)c2cccc(NC(=O)c3ccccc3)c2)cc1	0	8.28µM	0	0	0	0
CSCC[C@H](NC(=O)[C@H](CC(C)C)NC(=O)CNC(=O)[C@H](Cc1ccc(O)cc1)NC(=O)[C@H](Cc1ccccc1)NC(=O)[C@H](CCCCN)NC(=O)[C@H](CC(N)=O)NC(=O)[C@@H]1CCCN1C(=O)[C@H](CC(=O)O)NC(=O)[C@H](C)NC(=O)[C@@H]1CCC(=O)N1)C(N)=O	0	-	-	-	-	0
O=C(O)c1ccc(N/N=C/c2cn(Cc3ccccc3F)c3ccccc23)cc1	0	0	0	0	0	67
CCOC(=O)c1c(CN2CCOCC2)n(-c2ccccc2)c2cc(Br)c(O)c(CN(C)C)c12	0	2.62µM	?	0	13.1µM	0
SMILES	Shiga toxin inh	Pf growth 96h	HCV inh	HCMV inh	Pf growth 48h	CHX counter
Cn1c(=S)n(CCC(=O)O)c2ccccc21	0	0	0	0	0	0
CCN(CC(=O)Nc1ccccc1C(F)(F)F)C(=O)CCc1c(C)[nH]c(=O)c(C#N)c1C	0	0	0	0	0	0
CCCNC(=O)C1CCN(Cc2cc3ccccc3n2Cc2ccccc2)CC1	-	-	-	0	-	-
O=[N+]([O-])c1cc(Br)c(Nc2ccccc2)c([N+](=O)[O-])c1	0	0	?	-85	0.52µM	0
O=[N+]([O-])c1ccc(S(=O)(=O)N2CCN(c3ccccn3)CC2)cc1	-	-	-	0	-	-
O=C1C=CC(=O)N1Cc1cccnc1	-	-	0	0	-	-
Cc1cccc(-c2nc(S(=O)(=O)c3ccc(Cl)cc3)c(N3CCCCCC3)o2)c1	-	-	-	0	-	-
Fc1ccccc1CSc1ncn[nH]1	0	0	0	0	0	0
Cc1ccc(NC(=O)Cn2cnc3sc(C(=O)O)c(C)c3c2=O)cc1Cl	-	-	-	0	-	-
O=C(Nc1cc(C(F)(F)F)cc(C(F)(F)F)c1)Nc1cnn(-c2ccc([N+](=O)[O-])cc2)c1C(F)(F)F	0	?	?	0	1.9µM	0
Fc1ccc(-c2cc(C(F)(F)F)nc(-n3cc(Cl)cn3)n2)cc1	0	0	?	?	0	0

Source: PubChem BioAssay
